Results on 98 molecules are retold here after PubChem BioAssay AID570 (The Scripps Research Institute Molecular Screening Center, 2006).

Out of some 65,000 compounds screened, about 45 (0.07%) were called active. The sample holds actives, similar compounds and a random draw of the others, so the mix is not that of the screen.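 How the source made its calls: active means inhibition above the mean of compound-free control plate wells plus 3 SD (cut at about 14% in these data); inactive means the rest.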

For this assay, the target named is Collagenase 3 (Homo sapiens) (UniProt P45452). Nature of the assay: inhibition of MMP13 collagenase activity – biochemical, FRET peptide cleavage, primary screen (AID 570).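 Further: 0% = DMSO wells and 100% = wells with reference MMP-13 inhibitor after basal subtraction.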 The settings on record: MMP-13 fTHP FRET cleavage, Mca fluorescence; at 4 µM; stronger effect = higher value.
For `COc1ccc(-c2nnn(Cc3nc(N)nc(N4CCCCC4)n3)n2)cc1`, the inhibition is 7.6% (inactive).
Next, `CCc1nnc(NC(=O)c2nc3nccc(C)n3n2)s1`: 1.3% (inactive); `CN(Cc1ccccc1)Cc1ccccc1F`: 0.3% (inactive); `O=C(CSc1nnc(-c2c[nH]c3ccccc23)n1-c1ccc(F)cc1)NCc1ccco1`: 6.1% (inactive).
`N#CC1=C(N)Oc2n[nH]c(CSc3ccccc3)c2C12C(=O)Nc1ccccc12` (stereo not drawn): the inhibition was 1.5% (inactive).
On to `CN1CCN(c2cc(=O)n(-c3ccc(Cl)cc3)c(=O)[nH]2)CC1`, for which the inhibition is 0.4% (inactive).
Next, `CCOC(=O)N1CCC(Nc2c(NCCCN3CCN(c4ccc(OC)cc4)CC3)c(=O)c2=O)CC1`: 2.1% (inactive).
With `CCOC(=O)Cn1c(SC)nc2sc3c(c2c1=O)CC(C)(C)OC3`, the inhibition was 1.7% (inactive).
As for `COc1ccc(C2C(C(=O)N3CCN(c4ccc(OC)cc4)CC3)c3ccccc3C(=O)N2C)cc1` (stereo not drawn), the inhibition is 2.8% (inactive).
Turning to `C=CCOc1ccc(C2/C(=C(\O)c3c(C)[nH]c(C(=O)OC)c3C)C(=O)C(=O)N2CCN(C)C)cc1` (stereo not drawn), the inhibition was 2.9% (inactive).
Next, `CCOC(=O)c1cc2occc2n1CC(=O)NC1CCC(C)CC1` (stereo not drawn): 4.9% (inactive).
As for `COc1ncnc2c1N=C1CC(C)(C)CC(N)=C1S2`, the figure is 1.4% (inactive); as for `O=C(OCc1ccccc1F)c1ccc2c(c1)OCCO2`, -0.1% (inactive).
Next, `COC(=O)c1ccc(NC(=O)CSc2nnc(Cc3cccn3C)n2-c2ccc(F)cc2)cc1`: -0.2% (inactive); `COc1ccc(CN2CN(C(C)C)CSC2=S)cc1`: 1% (inactive); `CCN(CC)Cc1c(C(=O)OC)nnn1-c1nonc1N`: -0.9% (inactive).
As to `CC(C)OC(=O)c1cc(NC(=O)C2C3CCC(O3)C2C(=O)O)cc(C(=O)OC(C)C)c1` (stereo not drawn), the inhibition was -25.2% (inactive).
Regarding `Cn1c(=O)c2c(nc(SCCNS(=O)(=O)c3ccccc3)n2C)n(C)c1=O`, the inhibition was -2.9% (inactive).
Consider `CCC1CCCCN1C(=O)Nc1cccc(NC(=O)N2CCCCC2CC)c1` (stereo not drawn), for which the inhibition was -2.3% (inactive).
Regarding `CCC(C)(C)NC(=O)C(c1cccn1C)N(Cc1ccc(C)cc1)C(=O)Cn1nnc2ccccc21` (stereo not drawn), the inhibition was 2.1% (inactive).
For the molecule `CCOC(=O)CSc1nnc(CNC(=O)c2cccs2)n1-c1cc(OC)ccc1OC`, the inhibition was -0.5% (inactive).
As for `c1nc(COc2nsnc2N2CCOCC2)cs1`, the figure is 2.5% (inactive); as for `CC12CCC(C(=O)N3CCN(c4ncccn4)CC3)(c3nc4ccccc4nc31)C2(C)C` (stereo not drawn), 0.1% (inactive); as for `CC(C)C[C@H](NC(=O)[C@@H]1O[C@H]1C(=O)O)C(=O)NCCCCN=C(N)N`, 0.7% (inactive).
Turning to `CCOC(=O)N1CCC(NC(=O)Cn2cc3c(n2)CCCCC3)CC1`, the inhibition is 3% (inactive).
Turning to `Cc1noc(C)c1S(=O)(=O)N1CCCC(C(=O)Nc2nccs2)C1` (stereo not drawn), the inhibition is 6.5% (inactive).
As for `CCOC(=O)[C@H]1CCC[C@@H](NS(=O)(=O)c2ccc(NC(C)=O)cc2)C1`, the figure is 0% (inactive); as for `CCCCN(C)C(=O)c1ccc2c(c1)N(CC)C(=O)c1ccccc1S2(=O)=O`, -4.5% (inactive); as for `N#CC(C(=O)c1ccc(S(=O)(=O)N2CCCCCC2)cc1)c1nc2ccccc2[nH]1` (stereo not drawn), -11.8% (inactive).
For the molecule `COc1ccccc1N1CCN(C(=O)c2cn(-c3ccccc3)nc2-c2cccnc2)CC1`, the inhibition was -5.4% (inactive).
As for `CCn1c(COc2ccccc2)nnc1SCC(=O)Nc1ccc2c(c1)OCCO2`, the figure is 0.5% (inactive).
With `CNC(=O)CSc1nnnn1-c1ccc(C)cc1C`, the inhibition is 1.5% (inactive).
For `COc1cc2ccccc2cc1C(=O)Nc1ccc(S(=O)(=O)Nc2cc(C)on2)cc1`, the inhibition is -1.9% (inactive).
As for `Cc1ccc(-n2nc3cc(Cl)c(NC(=O)c4ccco4)cc3n2)cc1`, the figure is -66.9% (inactive); as for `CC1CCCC(NC(=O)CN2CCN(Cc3ccc(Cl)cc3)C2=O)C1C` (stereo not drawn), -0.6% (inactive); as for `CCN1C(=O)/C(=C\N2CCN(c3cccc(Cl)c3)CC2)SC1=S`, 4.2% (inactive).
For `CC(C)(C)c1csc(NC2=NS(=O)(=O)c3ccccc32)n1`, the inhibition was 0.2% (inactive).
As for `CC(C)(C)c1cc(CN2CCN(CCC#N)CC2)cc(C(C)(C)C)c1O`, the inhibition was -0.2% (inactive).
Next, `C=CCn1c2ccccc2c2nnc(SC(CC)C(=O)Nc3nc(C)c(C(=O)OCC)s3)nc21` (stereo not drawn): 2.6% (inactive).
As for `CC(C)(C)n1nnnc1C(c1ccc2ncccc2c1)N1CCSCC1` (stereo not drawn), the inhibition is -2.5% (inactive).
In the case of `O=C(C1CCN(S(=O)(=O)c2cccs2)CC1)N1CCCCCC1`, the inhibition was 6.3% (inactive).
Next, `Cc1noc(C)c1CSc1nc2cc(S(=O)(=O)N3CCOCC3)ccc2o1`: -0.9% (inactive).
Regarding `CC(C)n1c(NCc2c[nH]c3ccccc23)nc2ccccc21`, the inhibition was -5.6% (inactive).
Turning to `Cc1cccc(-n2c(O)c(C=Nc3ccccc3N)c(=O)[nH]c2=O)c1`, the inhibition is -15.8% (inactive).
As for `CCn1c(SCC(=O)c2ccc(Cl)s2)nnc1-c1cccs1`, the inhibition was -2.1% (inactive).
For the molecule `CCN1C(=O)/C(=C2/Sc3ccccc3N2CCCS(=O)(=O)O)SC1=S`, the inhibition is 17.1% (active).
For the molecule `CCCOC(=O)c1[nH]c2c(c1C)C(=O)CC(c1cc(OC)c(OC)c(OC)c1)C2` (stereo not drawn), the inhibition is 0.2% (inactive).
`COC(=O)c1ccc(CSc2nc3ccccc3c(=O)n2-c2cccc(OC)c2)o1`: the inhibition was -1.5% (inactive).
Consider `COc1cccc(-n2cc3c(c2-c2ccccc2)c(=O)n(C)c(=O)n3C)c1`, for which the inhibition was -1.8% (inactive).
As for `COc1ccccc1OCCC(=O)OCC(=O)NC(=O)NC(C)(C)C`, the figure is 3.7% (inactive); as for `Cc1ccc(S(=O)(=O)Cn2nnnc2CN2CCN(Cc3ccc4c(c3)OCO4)CC2)cc1`, -3.7% (inactive); as for `CCOC(=O)c1ccc(-n2c(C)nc3c(cnn3-c3ccccc3C)c2=O)cc1`, 7.5% (inactive).
Next, `CCOc1ccc(OCC)c(NC(=O)CN(C)S(=O)(=O)c2cccc3nsnc23)c1`: -2.8% (inactive).
On to `FC(F)(F)c1cc(-c2cccs2)nc(NCc2ccco2)n1`, for which the inhibition was -3.9% (inactive).
In the case of `Cc1ccccc1CSc1nnc(-c2cccnc2)n1N`, the inhibition was 4.9% (inactive).
As for `Nc1nonc1-c1noc(-c2ccc(Br)o2)n1`, the figure is -4.4% (inactive).
Take `COc1cc(Cl)c(S(=O)(=O)n2cnc(C)c2)cc1Cl`: the inhibition was -1% (inactive).
For `COCCCNC(=O)C1CC(=O)N(c2ccc(C)cc2)C1` (stereo not drawn), the inhibition is -1.3% (inactive).
As for `Cc1ccsc1-c1nc(CSCC(=O)NCCN2CCCC2)c(C)o1`, the figure is -72.5% (inactive); as for `CC(=O)NC(C)(C)C1CC=C(C)/C(=N\O)C1` (stereo not drawn), 4.1% (inactive).
Consider `Cc1cc(NC(=O)CN2CCCCC2C)nc2c1c(=O)oc1ccccc12` (stereo not drawn), for which the inhibition was 0.1% (inactive).
Regarding `Cc1ccc(C(=O)CSc2nnc(Cn3nnc4ccccc43)n2C)cc1`, the inhibition is 7.7% (inactive).
For `Cn1c(/C(C#N)=C2/CCCCCN2)nc2ccccc21`, the inhibition is 12.4% (inactive).
For the molecule `Cc1ccc(Cc2cncc(O)c2)cc1S(=O)(=O)O`, the inhibition is 1.3% (inactive).
As to `O=C(NCCN1C(=O)C2C3C=CC(C3)C2C1=O)Nc1ccccn1` (stereo not drawn), the inhibition was 7.3% (inactive).
With `CCOC(=O)N1CCN(S(=O)(=O)c2cc(Br)cc3c2N(C(=O)C2CC2)CC3)CC1`, the inhibition is 3% (inactive).
On to `O=C(Nc1ccc2c(c1)OCCO2)C1CCCN(c2ncccn2)C1` (stereo not drawn), for which the inhibition is 4.5% (inactive).
Next, `CCCCNC(=O)c1c[nH]c2ccc(S(=O)(=O)Nc3ccc(OCC)cc3)cc2c1=O`: -4.5% (inactive); `CC(C)(C)c1ccc(C(=O)CSc2ncn[nH]2)cc1`: 1.3% (inactive); `COc1ccc(CNC2CCCCC2)cc1`: 5.3% (inactive).
As for `Cc1cc(C)nc(N2C(=O)CC(Cc3ccccc3)C2=O)n1` (stereo not drawn), the figure is 2.4% (inactive); as for `Cn1c(=O)n(CCc2ccccc2)c(=O)c2c1nc1n2CCCN1c1ccccc1`, -0.2% (inactive); as for `Cc1ccc(-c2noc(CSc3nnc(-c4ccccc4)n3C)n2)cc1`, 7.2% (inactive).
Next, `O=c1nc2s/c(=C\c3ccco3)c(=O)n2nc1Cc1ccccc1`: 0.1% (inactive); `O=C(CC1Oc2ccccc2NC1=O)NCCCN1CCN(Cc2ccccc2)CC1` (stereo not drawn): -2% (inactive).
`COc1ccc(Cn2nnc3c(=O)[nH]c(C4CCN(C(=O)c5ccccc5Cl)CC4)nc32)cc1`: the inhibition is 7.2% (inactive).
Next, `Cc1ccccc1C(OCC(O)CN1CCCCC1CCO)c1ccccc1` (stereo not drawn): 1.3% (inactive); `CCCn1c(SCC(=O)N2CCc3ccccc32)nnc1-c1ccncc1`: -0.9% (inactive); `Cc1cccc(NC(=O)CN2CCCN(S(=O)(=O)c3ccc(Br)s3)CC2)c1`: -0.8% (inactive).
Next, `Cc1ccc(NC(=O)Cn2nc(C)c3ccccc3c2=O)c(C)c1`: 0.6% (inactive); `COc1ccc(NC(=O)CN2CCN(S(=O)(=O)c3ccc(F)cc3)CC2)cc1Cl`: -15.6% (inactive).
As for `O=C(CCC(=O)OCC(F)(F)C(F)F)NCc1ccccc1`, the figure is 1.8% (inactive); as for `CC1(C)CC(=O)C(C=NCc2cccnc2)=C(O)C1`, 2.8% (inactive); as for `Cc1ccc(S(=O)(=O)NCC(=O)OCC(=O)N2CCc3ccccc32)cc1`, -2.9% (inactive).
On to `COc1ccc(N2CCN(C(=O)CSc3nnc4ncccn34)CC2)cc1`, for which the inhibition was 4.1% (inactive).
With `CCN1C(=O)/C(=C\N2CCN(c3ccccc3)CC2)SC1=S`, the inhibition is 3.4% (inactive).
As for `CSCCC(NC(N)=O)C(=O)N(C)CC(=O)Nc1ccc(C)cc1` (stereo not drawn), the figure is -2.4% (inactive); as for `OC(COc1cccc2ccccc12)CN1CCN(c2ccccn2)CC1` (stereo not drawn), 0.9% (inactive).
As for `COc1ccccc1NC(=O)CSc1nnc(-c2ccoc2C)n1CCc1ccccc1`, the figure is -3.7% (inactive); as for `CCOC(=O)CSc1nc2c(sc(=S)n2CCc2ccccc2)c(=O)n1Cc1ccco1`, 2.4% (inactive).
As for `COc1ccc(OC)c(NC(=O)CCN2CCC(C)CC2)c1`, the figure is 3.7% (inactive).
Consider `O=C1Nc2c(Br)cc(Br)cc2C1(O)N1CCOCC1` (stereo not drawn), for which the inhibition is -2.4% (inactive).
Consider `CC(C)(C)n1nnnc1C(c1cccs1)N(Cc1cccnc1)CC1CCCO1` (stereo not drawn), for which the inhibition was -3.9% (inactive).
Next, `O=C(NCCN1CCOCC1)[C@H](Cc1ccccc1)N1C(=O)c2ccccc2C1=O`: 0.6% (inactive); `Cc1[nH]c2ccccc2c1C(=O)CSCC(=O)O`: -0.3% (inactive); `COc1ccc(CC(=O)c2ccc(O)cc2O)cc1OC`: 2% (inactive).
Next, `COc1ccc(NS(=O)(=O)c2ccc(NC(=O)C(C)(C(F)(F)F)C(F)(F)F)cc2)nn1`: -10.5% (inactive).
For the molecule `CC1(C)Cc2ccccc2-c2nnc(-c3cccc(O)c3)n21`, the inhibition is -1.1% (inactive).

What is called inhibition is the drop in the measured response relative to a control, in per cent.
